Rows were chosen to be rich in hits. Some 11% of all compounds tested hit in one or more screens of this group.
OTUD3 inh = human OTUD3 deubiquitinase inhibition. actives 0.7% (n = 47,000). AID 1645858. inhibition, % at 25 µM. Q5T2D3. purified OTUD3, Ub-rhodamine fluorescence, 2 h
USP17 block = inhibitors of human USP17 deubiquitinase. A8MUK1. purified USP17, Ub-rhodamine cleavage fluorescence, 3 h. inhibition, % at 50 µM. actives 6.5% (n = 47,000). AID 1645855
Target sequence (A8MUK1 whole entry, looked up): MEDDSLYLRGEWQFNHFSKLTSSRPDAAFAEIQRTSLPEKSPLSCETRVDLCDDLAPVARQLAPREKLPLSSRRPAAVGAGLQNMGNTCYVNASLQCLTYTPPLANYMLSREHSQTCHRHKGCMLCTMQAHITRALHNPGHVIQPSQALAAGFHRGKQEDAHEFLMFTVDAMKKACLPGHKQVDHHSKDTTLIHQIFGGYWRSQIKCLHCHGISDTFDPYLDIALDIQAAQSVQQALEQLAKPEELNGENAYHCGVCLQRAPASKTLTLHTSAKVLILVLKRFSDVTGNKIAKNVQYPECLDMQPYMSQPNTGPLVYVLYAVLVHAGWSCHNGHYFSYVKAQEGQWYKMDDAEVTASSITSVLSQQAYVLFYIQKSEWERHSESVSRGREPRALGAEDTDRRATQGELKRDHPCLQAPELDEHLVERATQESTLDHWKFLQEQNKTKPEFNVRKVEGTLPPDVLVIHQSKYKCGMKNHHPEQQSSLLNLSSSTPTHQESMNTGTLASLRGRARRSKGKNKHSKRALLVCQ
USP28 inh = blocks human USP28 ubiquitin-rhodamine cleavage; inhibition, % at 25 µM; actives 3% (n = 47,000); AID 1645857; purified USP28, Ub-rhodamine cleavage fluorescence, 30 min; Q96RU2
USP30 block = blocks human USP30 ubiquitin-rhodamine cleavage; Q70CQ3; purified USP30, Ub-rhodamine cleavage fluorescence; inhibition, % at 25 µM; actives 5.3% (n = 47,000); AID 1645860
Hits are given with their value. Cut-off read from the data, not from the text of the source: active = inhibition above about 30%; inactive = the rest.

O=C(COC(=O)c1ccc2[nH]c3c(c2c1)CCCC3)Nc1ccccc1-c1ccccc1 was read as OTUD3 inh inactive, USP28 inh inactive and USP30 block inactive.
CCOc1ccc(/C=C/C(=O)c2cc3cc(Cl)ccc3oc2=O)cc1OC was read as OTUD3 inh inactive, USP17 block inactive, USP28 inh inactive and USP30 block inactive.
Screening CC(OC(=O)c1c2c(nc3ccccc13)CCCCC2)C(=O)Nc1ccc2ccccc2c1 (stereo not drawn) returned OTUD3 inh 43, USP17 block 63, USP28 inh 44 and USP30 block inactive.
Screening O=c1cc(CCC2CN(Cc3ccc4ncccc4c3)CCO2)nc[nH]1 (stereo not drawn) returned OTUD3 inh inactive, USP17 block inactive, USP28 inh inactive and USP30 block inactive.
`CCCn1nnc2cc(-c3noc(CNC(=O)c4cccs4)n3)ccc21` gave OTUD3 inh inactive, USP17 block 33, USP28 inh inactive and USP30 block inactive.
Screening COc1cc(-c2nnc(CSc3ccc(C(F)(F)F)cn3)o2)cc(OC)c1OC returned OTUD3 inh inactive, USP17 block inactive, USP28 inh inactive and USP30 block 38.
`Cc1ccc(CNC(=O)c2nn(C)c3c2CCc2sccc2-3)cc1` gave OTUD3 inh inactive, USP28 inh 36 and USP30 block 33.
For COc1ccc(-c2cc3c(=O)n(CC(=O)NCCCN4CCCC4)ncn3n2)cc1 the results were OTUD3 inh inactive, USP17 block 60, USP28 inh inactive and USP30 block 47.
`Cn1nc(C(=O)N2CCN(c3ccccn3)CC2)c2c1-c1ccsc1CC2` gave OTUD3 inh inactive, USP17 block inactive, USP28 inh inactive and USP30 block inactive.
For Cc1cc(=O)n2c(n1)NC(N1CCCCC1)=NC2c1ccccc1 (stereo not drawn) the results were OTUD3 inh inactive, USP17 block inactive, USP28 inh inactive and USP30 block inactive.
`COc1cccc(-n2cc(-c3nc(-c4cccnc4)no3)c3ccccc3c2=O)c1` gave OTUD3 inh inactive, USP17 block inactive, USP28 inh inactive and USP30 block 31.
`Cc1ccccc1C(=O)N1CCc2cc(-c3nc(NC(=O)C4(c5ccc(Cl)cc5)CCC4)sc3C)ccc21` gave OTUD3 inh inactive and USP17 block inactive.
O=C1COc2ccccc2C(=O)N1Cc1ccccc1F was read as OTUD3 inh inactive, USP17 block inactive, USP28 inh inactive and USP30 block inactive.
Screening O=C(NNC1=NC2(CCCC2)Cc2ccccc21)c1cccnc1 returned OTUD3 inh inactive, USP17 block inactive, USP28 inh inactive and USP30 block 32.
For COc1ccc(NC2c3ccccc3C(=O)N2c2ccccn2)cc1 (stereo not drawn) the results were OTUD3 inh inactive, USP17 block 57, USP28 inh inactive and USP30 block inactive.
For Cc1ccc(NC2c3ccccc3C(=O)N2c2ccccn2)cc1 (stereo not drawn) the results were OTUD3 inh inactive, USP17 block inactive, USP28 inh inactive and USP30 block inactive.
For Cc1ccc(NC(=O)CSc2nncc3ccccc23)cc1 the results were OTUD3 inh inactive, USP17 block inactive, USP28 inh inactive and USP30 block inactive.
Screening Cc1cc(C(=O)N2CC[C@@H]3CN(Cc4ccc(Cl)cc4)S(=O)(=O)[C@@H]3CC2)no1 returned OTUD3 inh inactive, USP17 block inactive, USP28 inh inactive and USP30 block inactive.
For COc1ccc(-c2cc3c(=O)n(CC(=O)Nc4ccccc4F)ccn3n2)cc1OC the results were OTUD3 inh inactive, USP17 block 70, USP28 inh inactive and USP30 block inactive.
`CC(=O)Nc1c2sscc-2[nH]c1=O` gave OTUD3 inh inactive, USP17 block inactive, USP28 inh inactive and USP30 block 70.
Screening O=C(Nc1ccccc1F)C1=NOC2(CCNCC2)C1 returned OTUD3 inh inactive, USP17 block 34, USP28 inh 39 and USP30 block 34.
COc1ccc(OC)c(CNc2nc(N3CCCC3)nc3c2cnn3C)c1 was read as OTUD3 inh inactive, USP17 block inactive, USP28 inh inactive and USP30 block inactive.
COc1ccc(CCNC(=O)c2cc3c(s2)-c2ccccc2OC3)cc1 was read as OTUD3 inh inactive and USP17 block 37.
